Hits are enriched below; roughly 1.8% of the tested compounds scored in any of these assays.
Ba/F3 V617F tox: reduce viability of Ba/F3 cells dependent on JAK2V617F; Ba/F3 EpoR-JAK2V617F viability, ATP luminescence; inhibition, % at 5.6 µM; 220,000 compounds, 1.1% hits; AID 1446;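 active means inhibition above the campaign mean plus 3 SD over all tested compounds, cut at about 24% in these data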;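 further: cytokine-independent growth of Ba/F3 cells driven by EpoR plus mutant JAK2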
APP transl inh: APP translation inhibition; SH-SY5Y APP 5'UTR-luciferase reporter, luminescence; inhibition, % at 2 µM; 190,000 compounds, 0.82% hits;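 active means inhibition above a set limit, derived from the sample mean plus 3 SD, cut at about 45% in these data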
IEC-6 cytotox: counter-screen for KLF5 inhibitors: cytotoxicity in IEC-6 cells; IEC-6 cytotoxicity, luminescence viability; inhibition, % at 5 µM; 290,000 compounds, 0.78% hits; in the data active means inhibition above about 22%
BaF3 tox: counter-screen for JAK2V617F inhibitors: parental Ba/F3 viability inhibitors. inhibition, % at 5.6 µM. CellTiter-Glo ATP luminescence. AID 1486. 220,000 compounds, 1.1% hits;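 active means inhibition above a per-campaign cutoff, the mean inhibition of all tested compounds plus 3 SD, cut at about 27% in these data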
KLF5 inhibitor: suppresses KLF5 promoter-driven expression. DLD-1 KLF5 promoter-luciferase reporter, luminescence. inhibition, % at 5 µM. 290,000 compounds, 0.23% hits;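 active means inhibition above a per-plate limit of that plate's mean compound inhibition plus 3 SD, cut at about 60% in these data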;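 further: higher means less KLF5 promoter-driven luciferase light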
Hits are given with their value; 0 = inactive; - = not tested or not shown.

SMILES	Ba/F3 V617F tox	APP transl inh	IEC-6 cytotox	BaF3 tox	KLF5 inhibitor
O=C(/C=C/c1ccco1)Oc1cc(Br)cc(/C=N/NC(=O)c2ccccc2O)c1	0	63.7	0	0	0
NS(=O)(=O)c1ccc(CNC(=O)Cc2c(F)cccc2Cl)cc1	0	0	0	59.6	0
CC(=O)N1c2ccc(S(=O)(=O)NCc3ccco3)cc2CC1C (stereo not drawn)	-	-	0	-	0
O=C(/C=C/c1ccc(Cl)cc1)NC(=S)Nc1ccc(NC(=O)c2ccco2)cc1	0	81.3	0	0	0
COc1ccc(N2C(C(C)=O)=NN(c3ccccc3)C2c2cccs2)cc1 (stereo not drawn)	25.2	0	0	48.0	0
Cc1occc1C(=O)N1CCN(c2ncccn2)CC1	0	0	0	92.1	0
CCOC(=O)COn1c(-n2nc(C)cc2C)nc2ccccc2c1=O	-	-	0	-	0
CCN(CC)S(=O)(=O)c1cccc(-c2n[nH]c(=S)n2/N=C/c2ccc(Br)cc2)c1	0	0	0	94.1	0
N#C/C(=C\c1ccc(N2CCOCC2)o1)c1nc2ccccc2[nH]1	0	0	0	0	0
Cc1cccc(N2CCN(C(=O)c3ccc4ncsc4c3)CC2)c1C	59.5	79.9	35.7	54.0	0
CN1/C(=C/C(=S)NC(=O)C2CCC2)C(C)(C)c2ccccc21	0	0	0	29.8	0
Cc1ccccc1/C=N/NC(=O)Cn1nnc(N)n1	0	0	0	0	0
CSc1nsc2nc(=O)c(/C=C3\C=Nc4ccccc43)c(N)n12	0	0	0	56.0	0
N#C/C(=C/c1ccc(N2CCOCC2)o1)c1ccc(Cl)cc1	46.5	0	0	55.8	0
CNC(=S)Nc1ccc(N2CCN(c3ccc(C(F)(F)F)cn3)CC2)nc1	0	-	0	0	0
Cc1csc2ncnc(NCCc3ccccn3)c12	36.9	0	0	77.5	0
Cn1cc(Br)c(C(=O)NC2CCCCCC2)n1	-	-	0	-	0
CC(=O)Nc1ccc(S(=O)(=O)N2CCC(C(=O)N[C@@H](C)C(=O)NC3CCCC3)CC2)cc1	-	-	0	-	0
CN1/C(=C\C(=O)C(F)F)C(C)(C)c2ccccc21	0	0	0	0	0
O=c1[nH]c(=O)n(-c2ccccc2)c2c1C(C(F)(F)F)(C(F)(F)F)N=C(C1CCCCC1)N2	0	0	0	39.5	0
CN1c2ccccc2C(C)(C)C12C=Cc1cc(O)ccc1O2 (stereo not drawn)	72	0	0	63	0
CN1CCN(c2nc3ccccn3c(=O)c2C=C(C#N)C#N)CC1	-	-	0	-	0
O=C1N=C2N(CCN3CCCCC3)c3ccccc3N2/C1=C\c1ccc([N+](=O)[O-])o1	0	96.1	0	0	0
O=C(NCc1ccncc1)c1cc(F)c(F)cc1Cl	0	0	0	0	0
O=C(OCc1ccccc1)N1CCCC1/C=C/CN1CCOCC1 (stereo not drawn)	0	63	0	0	0
SMILES	Ba/F3 V617F tox	APP transl inh	IEC-6 cytotox	BaF3 tox	KLF5 inhibitor
O=C(CCCCC(=O)NCCc1ccccc1)NCCc1ccccc1	-	-	0	-	0
COc1cc([N+](=O)[O-])ccc1NC(=O)N1CCCCCC1	-	-	0	-	0
CN1/C(=C\C=N\NC(=O)c2ccc(O)cc2)C(C)(C)c2ccccc21	37	0	0	42	0
C/C(=N/NC(N)=S)c1ccccc1[N+](=O)[O-]	0	0	0	0	0
Cc1cccc(C)c1-n1c(C)nn(Cc2ccc([N+](=O)[O-])cc2)c1=O	0	0	0	0	0
O=C(CSC(=S)N1CCN(c2ccccc2)CC1)Nc1nc(-c2ccccc2)c(-c2ccccc2)o1	0	0	0	0	0
COc1ccccc1NC(=O)C(=O)c1cn(CC(=O)N2CCOCC2)c2ccccc12	-	-	0	-	0
CCOC(=O)C1(CC2CC2)CCN(Cc2cc(Cl)c(O)c(OC)c2)CC1	0	0	0	0	0
CC(C)(C)c1ccc(-c2cc(N)n[nH]2)cc1	0	60.7	0	0	0
O=S1(=O)Nc2c(ccc3cccnc23)-c2ccccc21	0	59.9	67.2	0	0
COc1ccc(OCC(O)CN2CC(C)OC(C)C2)cc1 (stereo not drawn)	-	-	0	-	0
O=[N+]([O-])c1ccc(NCc2ccccc2)nc1	32.0	0	0	75.3	0
O=C(c1ccc([N+](=O)[O-])cc1)N(Cc1ccc(Br)cc1)N1C(=O)CCCC1=O	0	0	0	0	0
CC(=O)Nc1ccc(NC(=O)C(C)OC(=O)C2CC3C=CC2C3)cc1 (stereo not drawn)	0	0	0	56.7	0
CN1C/C(=C/c2cccnc2)C(=O)/C(=C/c2cccnc2)C1	0	89	0	0	0
CCCc1nc2c(sc3nc4c(cc32)COC(C)(C)C4)c(=O)n1Cc1ccco1	0	0	0	0	0
O=C(Cc1noc2ccccc12)Nc1ccccn1	0	0	0	0	0
CCOC(=O)C1(CCOC)CCN(C(=O)c2ccccc2-c2cccc(C)c2)CC1	0	0	0	81.5	0
Cn1ncc(Cl)c1C(=O)Nc1nc2ccc(Cl)cc2s1	0	0	0	36.9	0
Cc1ccc(NC(=O)CSc2nnc(-c3cc(C)[nH]n3)n2N)c(C)c1	-	-	0	-	0
COC(=O)N/N=C/c1cc(N=Nc2ccccc2)ccc1O	0	-	0	0	0
C/C(=N/NC(=O)COc1cc(C)ccc1C(C)C)C(=O)O	0	82.1	0	0	0
COc1ccccc1N(CC(O)CN1CCOCC1)S(=O)(=O)c1ccccc1 (stereo not drawn)	-	-	0	-	0
S=C(NCCc1ccccc1)Nc1cccc2cnccc12	0	0	0	42.2	0
CCOc1cc(-c2nc3ccccc3s2)ccc1O	0	-	0	0	0
SMILES	Ba/F3 V617F tox	APP transl inh	IEC-6 cytotox	BaF3 tox	KLF5 inhibitor
CC(C)c1ccc(-c2nnn(CCC(=O)O)n2)cc1	0	82.3	0	0	0
COc1cccc(NC(=O)C2CCN(C(=O)NC3CCCCC3)CC2)c1	-	-	0	-	0
CC(NC(=O)COc1ccccc1-c1ccccc1)c1ccccc1 (stereo not drawn)	0	0	0	0	0
COc1cc(C(=O)NNC(=S)NCc2ccco2)cc(OC)c1OC	0	0	0	90.3	0
c1ccn2cc(-c3ccc4c(c3)OCCO4)nc2c1	0	0	0	0	0
O=C1C=CC(O)(c2cc(=O)c3c(O)cc(O)cc3o2)C=C1	44.1	0	0	47.2	0
COC(=O)c1ccc(NC(c2ccc(Cl)cc2)P(=O)(OC)OC)cc1 (stereo not drawn)	0	0	0	0	0
O=C(CCN1C(=O)COc2ccccc21)N1CCN(c2ccccn2)CC1	0	0	0	88.0	0
Cc1ccc2cc(CN(c3cccc(C)c3C)S(=O)(=O)c3ccccc3)c(=O)[nH]c2c1	-	-	0	-	0
CCN1C/C(=C\c2cccc([N+](=O)[O-])c2)C(=O)/C(=C/c2cccc([N+](=O)[O-])c2)C1	0	96	0	0	0
O=C(CCc1nnc(COc2ccccc2)o1)NCCc1cccs1	0	0	0	0	0
O=C(/C=C/c1ccc([N+](=O)[O-])cc1)NNC(=O)C1CC1	44.3	0	0	49.8	0

Screening results deposited in PubChem by several laboratories.
